Hits are enriched below; roughly 1.3% of the tested compounds scored in any of these assays.
PrP UTR inh: inhibition of PrP 5' UTR reporter expression; cell-based PrP 5' UTR mRNA reporter, plate reader; inhibition, % (no concentration beside the values); 0.35% of 340,000 active; AID 488862; in the data active means inhibition above about 52%; further: 0 = median of the neutral control wells
PrPC TRFRET: reduces human prion protein on the cell surface. AID 720596. 0.43% of 370,000 active. cell surface PrPC, TR-FRET read-out. inhibition, % at 13.8 µM; in the data active means inhibition above about 24%; further: 0% = median of the test wells and 100% = reference compound wells
CCHF vOTU inh-1: blocks the CCHF virus ovarian tumor domain protease | CCHFV vOTU protease, Pep-AMC fluorescence | inhibition, % at 11.5 µM | 0.55% of 370,000 active; further: 0% = vehicle wells with enzyme and 100% = no enzyme wells
3CLpro inhibitor: SARS-CoV 3CLpro protease inhibition; recombinant SARS-CoV 3CLpro, quenched FRET peptide cleavage; P0C6X7; inhibition, % at 6 µM; 0.14% of 290,000 active; in the data active means inhibition above about 12%
CCHF vOTU inh-2: confirmation of CCHF virus vOTU protease inhibitors; Recombinant CCHFV vOTU, Pep-AMC fluorescence; shares compounds with CCHF vOTU inh-1; 17% of 1,900 active; inhibition, % at 11.5 µM; AID 686976
PrPC TRFRET cf: confirmation of inhibitors of cell surface human prion protein; shares compounds with PrPC TRFRET; cell surface PrPC level, TR-FRET; inhibition, % at 13.8 µM; 65% of 1,500 active; AID 743200; in the data active means inhibition above about 25%
LD9 tox: LD9 cell cytotoxicity, PrPc inhibitor counter-screen | shares compounds with PrPC TRFRET | LD9 cells cytotoxicity, luminescence viability | inhibition, % at 13.8 µM | 29% of 1,500 active | AID 743201; in the data active means inhibition above about 9.5%
The depositor's hits bear a star. Unless noted, no stated cut-off is given here; in the data, active means inhibition above about 30%; inactive means the rest.

How did CCOc1cc(/C=C2\CN(CC)C/C(=C\c3ccc(O)c(OCC)c3)C2=O)ccc1O do in these assays?
PrP UTR inh: -13; PrPC TRFRET: -14; CCHF vOTU inh-1: 7; 3CLpro inhibitor: 0

How did CCOc1ccc(Nc2ccc(N)c(S(=O)(=O)O)c2)cc1 do in these assays?
PrP UTR inh: -22; PrPC TRFRET: -12; CCHF vOTU inh-1: 30*; CCHF vOTU inh-2: 8

Results for O=C(CCc1ccccc1)Nc1cccnc1 ?
PrP UTR inh: -23; PrPC TRFRET: 4; CCHF vOTU inh-1: -12; 3CLpro inhibitor: -1

How did COc1ccc(CNC(=O)CN(Cc2ccccc2)S(=O)(=O)c2ccc(Cl)cc2)cc1 do in these assays?
PrP UTR inh: -9; PrPC TRFRET: 15; CCHF vOTU inh-1: 24; 3CLpro inhibitor: 0

What do the screens show for `Nc1nc(-c2ccccc2)nc2sc3c(c12)CCCC3`?
PrP UTR inh: -18; PrPC TRFRET: 7; CCHF vOTU inh-1: 30*; 3CLpro inhibitor: 5; CCHF vOTU inh-2: -17

How did CSc1ccc(CSCC(=O)N2CCN(S(=O)(=O)c3ccc(C)cc3C)CC2)cc1 do in these assays?
PrP UTR inh: -31; PrPC TRFRET: 5; CCHF vOTU inh-1: 1

How did CC(=O)c1cccc(NS(=O)(=O)c2ccc(-c3cnc(C4CC4)o3)cc2)c1 do in these assays?
PrP UTR inh: -42; PrPC TRFRET: 30*; CCHF vOTU inh-1: 10; 3CLpro inhibitor: 8; PrPC TRFRET cf: 22; LD9 tox: 19*

Results for O=c1oc(-c2ccccc2)nc2sc3c(c12)CCC3 ?
PrP UTR inh: -25; PrPC TRFRET: -10; CCHF vOTU inh-1: 2; 3CLpro inhibitor: 2

What do the screens show for `O=S(=O)(c1ccccc1S(=O)(=O)N1CCCCC1)N1CCCCC1`?
PrP UTR inh: -15; 3CLpro inhibitor: -1

What do the screens show for `CCOP(=O)(OCC)C(Nc1cccc(C(F)(F)F)c1)c1ccc(C)cc1` (stereo unspecified)?
PrP UTR inh: -25; PrPC TRFRET: 3; CCHF vOTU inh-1: 30*; 3CLpro inhibitor: 3; CCHF vOTU inh-2: 11

Results for O=C(NC(NC(=S)Nc1ccccc1Cl)C(Cl)(Cl)Cl)c1cccc(Cl)c1 (stereo unspecified) ?
PrP UTR inh: -22; PrPC TRFRET: 25*; CCHF vOTU inh-1: 18; 3CLpro inhibitor: 6; PrPC TRFRET cf: 40*; LD9 tox: 11*

How did CCOC(=O)C1(CCCc2ccccc2)CCN(C(=O)Cc2nonc2C)CC1 do in these assays?
PrP UTR inh: -36; PrPC TRFRET: 8; CCHF vOTU inh-1: 31*; 3CLpro inhibitor: -1; CCHF vOTU inh-2: -2

Results for C=CCn1c(NC(=O)c2ccccc2Cl)c(C#N)c2nc3ccccc3nc21 ?
PrP UTR inh: -5; PrPC TRFRET: 1; CCHF vOTU inh-1: 82*; 3CLpro inhibitor: 0; CCHF vOTU inh-2: 45*

Results for O=C(NC(=S)Nc1ccccc1N1CCCC1)c1cccs1 ?
PrP UTR inh: -2; PrPC TRFRET: 1; CCHF vOTU inh-1: 37*; 3CLpro inhibitor: -4; CCHF vOTU inh-2: 38*

Results for CCn1nc(/C=C/c2ccccc2)nc2c(=O)n(C)c(=O)nc1-2 ?
PrP UTR inh: -43; PrPC TRFRET: -20; CCHF vOTU inh-1: 124*; 3CLpro inhibitor: 5; CCHF vOTU inh-2: 107*

What do the screens show for `Cc1ccc(C(=O)CCC2CCCC2=O)cc1` (stereo unspecified)?
PrP UTR inh: -66; PrPC TRFRET: -10; CCHF vOTU inh-1: 0; 3CLpro inhibitor: 0

What do the screens show for `COc1ccccc1-n1c(SCC(=O)O)nnc1-c1ccc(S(=O)(=O)N2CCCCC2)cc1`?
PrP UTR inh: -9; PrPC TRFRET: -1; CCHF vOTU inh-1: -9; 3CLpro inhibitor: -1

What do the screens show for `COc1ccc(NC(=O)COc2ccc(C)c(C)c2)cc1S(=O)(=O)N1CCCCC1`?
PrP UTR inh: -59; PrPC TRFRET: 11; CCHF vOTU inh-1: 15

Results for Cc1nonc1NC(=O)CSc1nc(C2CCCCC2)nc2ccccc12 ?
PrP UTR inh: -33; PrPC TRFRET: 50*; CCHF vOTU inh-1: 3; 3CLpro inhibitor: -4; PrPC TRFRET cf: 53*; LD9 tox: -12
